# Test results: PubChem BioAssay AID504608 (National Center for Advancing Translational Sciences (NCATS), 2011)
# Calls of active or inactive are those of the source. Calls come from the whole dose curve; as a rule, active = well fitted inhibition curve with a large enough effect; inconclusive = small, poorly fitted or top-dose-only effect; inactive = flat fitted curve, though single readings scatter.
# Assay: Quantitative high throughput screen for delayed death inhibitors of the malarial parasite plastid, 48 hour incubation.
# Conditions: P. falciparum in erythrocytes, luciferase growth
# Text: NIH Molecular Libraries Probe Production Network [MLPCN] NIH Chemical Genomics Center [NCGC] MLPCN Grant: R21 NS059500 Assay Provider: David Fidock and Eric Ekland, Columbia University The goal of this screen is to discover new antimalarial compounds that act by inhibiting the development of the apicoplast in the malarial parasite Plasmodium falciparum. The biochemical processes that make this organelle essential for erythrocytic stage parasites are not well understood. However, antibiotics, such as azithromycin and tetracycline, which target the apicoplast translational machinery, have a potent antimalarial effect. […] We have developed a cell-based assay that measures parasite growth based on the expression of an integrated copy of a firefly luciferase reporter. To detect small molecules that cause this 'delayed death' phenotype, erythrocytes infected with the luciferase-expressing parasites were incubated with compounds for either one or two generations, corresponding to 48 and 96 hours, respectively. Compounds that inhibit parasite growth in the second generation, but not the first, should be enriched in antimalarials that target the apicoplast. Growth inhibition is detected by a decrease in luciferase activity
# Four microliters of culture medium (RPMI 1640 with 0.5% w/v Albumax (GIBCO), 24 mM sodium bicarbonate and 10 ug/mL gentamycin) were dispensed by a Multi-drop Combi into white solid 1536-well plates (Grenier) and 23 nL compound was added by a pin tool. Four microliters of infected erythrocytes (2% hematocrit, 0.1% parasitemia final concentration) in culture medium were dispensed and the plates incubated for 48 hours at 37 C in 5% CO2. Two microliters of luciferase detection reagent was added and luminescence was detected by a ViewLux (PerkinElmer) reader
row,SMILES,Potency
1,COCCOC(=O)N(C)C[C@@H]1OCCCC[C@H](C)Oc2ccc(NC(=O)Nc3ccccc3)cc2C(=O)N([C@@H](C)CO)C[C@H]1C,14.2 µM (active)
2,COc1ccc(COC[C@H](C)N2C[C@@H](C)[C@H](CN(C)S(=O)(=O)c3ccc(F)cc3)OCCCC[C@H](C)Oc3ccc(NC(=O)Nc4ccccc4)cc3C2=O)cc1,0.0036 µM (active)
3,C[C@@H]1CN([C@@H](C)CO)C(=O)c2cc(NC(=O)Nc3ccccc3)ccc2O[C@@H](C)CCCCO[C@H]1CN(C)C(=O)Oc1ccccc1,5.04 µM (active)
